High-throughput results as filed in PubChem BioAssay.
Rows were chosen to be rich in hits. Some 3.2% of all compounds tested hit in one or more screens of this group.
ClpP mod = qHTS Assay for Activators of ClpP; Potency, µM (top dose mostly 57.5 µM), without a hit: top-dose activity change, negative = active; ATP-dependent Clp protease proteolytic subunit (Bacillus subtilis (strain 168)), P80244; AID 651965, 2013; 1.9% of 340,000 active; purified B. subtilis ClpP, FRET peptide cleavage, 20 min; active = well fitted falling curve with a large enough effect; inconclusive = small, poorly fitted or top-dose-only effect; inactive = no such curve, though single readings can be large or run the other way; note: the source files actives as falling curves though it sought activators and does not explain the sign; nearly all actives have a fitted effect of over 65% in size
Target sequence (P80244 whole entry, looked up): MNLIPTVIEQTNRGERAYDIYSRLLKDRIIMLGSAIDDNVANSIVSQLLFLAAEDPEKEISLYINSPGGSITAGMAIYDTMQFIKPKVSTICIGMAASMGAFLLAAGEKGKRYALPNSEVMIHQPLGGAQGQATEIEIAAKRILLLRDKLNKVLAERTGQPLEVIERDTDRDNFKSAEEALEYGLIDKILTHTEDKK
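Purified B. subtilis ClpP, 10 microg/mL final in Tris/HCl pH8 with KCl, BSA, glycerol and Tween-20, cleaved an Abz/nitrotyrosine-quenched decapeptide. Fluorescence (ex 320, em 430) was read at 0 and 20 min at room temperature. Delta was normalized to 5.8 microM ADEP and DMSO/no-enzyme controls.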
HEK293 tox = cytotoxicity counter-screen for GLP-1 receptor inverse agonists; HEK293 cAMP-luciferase reporter cells, luminescence, 24 h; Potency, µM (highest dose often 38.3 µM), inactives show at the highest dose activity change, negative = inhibition, hits mostly inhibitors; 0.13% of 410,000 active;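 note: loss of luciferase light is scored as toxicity; % is set by controls: 0 for no effect and ±100 for the full control effect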
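Luminescence readout: signal drop marks cytotoxicity. Plated cells grew 12 h at 37 °C, 5% CO2, received 23 nL compound for 24 h, then got luciferase reagent, read after 12 min at RT.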
GLP1R ag = agonists of human GLP-1 receptor. HEK293 GLP-1R CRE-luciferase, luminescence, 4-6 h; cells express a hypersensitive GLP-1R form. Potency, µM (series often up to 45.6 µM), for inactives: top-dose activation, hits mostly activators. 0.007% of 380,000 active. AID 624172; note: % of control where 0% means no effect
Target sequence (P43220 whole entry, looked up): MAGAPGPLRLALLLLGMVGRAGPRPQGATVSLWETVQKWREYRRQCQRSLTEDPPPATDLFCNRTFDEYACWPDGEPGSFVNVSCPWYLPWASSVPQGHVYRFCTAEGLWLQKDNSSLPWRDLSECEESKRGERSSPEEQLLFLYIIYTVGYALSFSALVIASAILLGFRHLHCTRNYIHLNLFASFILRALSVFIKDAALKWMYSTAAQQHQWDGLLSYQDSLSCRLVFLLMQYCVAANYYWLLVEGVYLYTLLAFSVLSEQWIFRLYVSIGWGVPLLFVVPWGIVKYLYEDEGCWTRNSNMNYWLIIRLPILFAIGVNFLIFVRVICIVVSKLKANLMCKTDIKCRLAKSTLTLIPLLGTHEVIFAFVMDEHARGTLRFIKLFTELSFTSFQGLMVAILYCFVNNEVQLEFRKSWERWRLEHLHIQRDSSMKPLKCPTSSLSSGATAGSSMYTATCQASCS
GLP-1R inv ag = inverse agonists of human GLP-1 receptor; P43220; HEK293 GLP-1R CRE-luciferase, luminescence, 24 h; GLP-1R form is constitutively active; Potency, µM (titrated, usually from 38.3 µM), for the others: top-dose activity change, negative = inhibition, actives largely listed as inhibitors; 1.6% of 410,000 active; AID 624417; note: % is set by controls: 0 for no effect and ±100 for the full control effect; nearly all actives have a fitted effect of over 55% in size
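Stable HEK293 clone (constitutively active GLP-1R + cAMP-response luciferase); 200 cells/uL plated, 12 h pre-culture, compound 24 hr, 37 deg C/5% CO2; detection reagent 12 min RT; luminescence.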
* hit, by the source's call; ? = inconclusive; nt = no result shown; ! = not confirmed by another sample; [ ] = another dose, or the depositor's remark. Unless noted, calls come from the whole dose curve; as a rule, active = well fitted curve in the direction sought with a large enough effect; inconclusive = small, poorly fitted or top-dose-only effect, or another doubt; inactive = no such curve, though single readings can be large; an effect the other way counts as inactive or inconclusive. Potency is the fitted concentration of half-maximal effect.

SMILES | ClpP mod | HEK293 tox | GLP1R ag | GLP-1R inv ag
Cc1cc(SCC(=O)N/N=C/c2ccc(O)cc2O)c(C)cc1Br | 2% | -18% | -7% | 7.9µM*
Cc1ccc(S(=O)(=O)N(C)c2cc(S(=O)(=O)N3CCC(C)CC3)c(C)cc2C)cc1 | -5% | -1% | -6% | 13µM*
Cc1ccc(CCNC(=O)C(CC(C)C)NS(=O)(=O)c2ccc3c(c2)oc(=O)n3C)cc1 (centres undefined) | 0% | 8% | -5% | 2%
CSc1ccc(NC(=O)C2(C)CCN2C(=O)c2ccccc2CCc2ccccc2)cc1 (centres undefined) | -3% | 3% | -3% | 10µM*
Cc1ccc2c(c1)-c1c(cnc3cc(-c4ccc(Cl)cc4)nn13)CO2 | 18µM* | 4% | 1% | 4%
Clc1ccc(-n2ncc3c(NC4CCCC4)ncnc32)cc1 | ? | -23% | nt | ?
CCN1CCN(C(=O)Cn2c(-c3cccs3)cc3cc(Cl)ccc32)CC1 | 32µM* | -3% | nt | ?
Cc1ccccc1-c1nc2scc(CCNS(=O)(=O)c3ccccc3)n2n1 | -1% | -3% | nt | 8%
CCCN1C2CCCC1CC(NC(=O)c1cccc(Cl)c1)C2 (centres undefined) | -2% | -1% | 0% | -15%
COc1ccc(CNC(=O)c2c(O)c3cc(OC)c(OC)cc3[nH]c2=O)cc1OC | 7.9µM* | -11% | 0% | 46%
COCCn1cc(C(=O)NCCCOC(C)C)c2c3ccccc3n(C)c2c1=O | 32µM* | 10% | 10% | -2%
OCC1(Cc2ccccc2)CCN(Cc2cnc(-c3cccc4ccccc34)nc2)CC1 | nt | -17% | 16% | 8.9µM*
C#C[C@]1(OC(C)=O)CC[C@H]2[C@@H]3CCC4=C/C(=N/O)CC[C@@H]4[C@H]3CC[C@@]21CC | nt | nt | -1% | nt
O=C(NC(=S)Nc1ccccc1)c1cc(-c2ccccc2)nc2ccccc12 | -1% | 14% | -15% | ?
O=C(COC(=O)c1cccc2ccccc12)Nc1ncc(C(F)(F)F)cc1Cl | 35µM* | 6% | -9% | 2%
COc1ccc2oc(C(=O)OC(C)C(=O)N(C)c3ccccc3)c(C)c2c1 (centres undefined) | 22µM* | -2% | -2% | ?
CC(C)CC(c1nnnn1Cc1ccco1)N1CCN(c2cccc(Cl)c2)CC1 (centres undefined) | -1% | -1% | 1% | 10µM*
CCOC(=O)CSc1nc2ccc(NC(=O)COc3ccc(F)cc3)cc2s1 | 6% | -4% | nt | 0%
COc1cc(/C=C/C(=O)Nc2ccc(C)cc2)cc(OC)c1OC | -2% | -13% | 0% | -21%
CC1CCCN(C(c2cccs2)c2nnnn2Cc2ccccc2)C1 (centres undefined) | -1% | -3% | 6% | 11µM*
Cc1cccc(-c2noc(-c3cc4ccccc4oc3=O)n2)c1 | 8.9µM* | 9% | 0% | 19%
CCOC(=O)c1c(-c2ccccc2)csc1NC(=O)/C(C#N)=C/c1ccc(O)c(OC)c1 | 28µM* | 47% | -17% | 0%
Nc1nc(-c2ccccc2)[nH]c(=O)c1N | 28µM* | -6%[1.53 µM] | -4% | 10%
COc1ccc(NC(=O)CC2C(=O)N(Cc3cccs3)C(=S)N2C(C)C)cc1 (centres undefined) | nt | -6% | 10% | ?
CC/C(O)=N/S(=O)(=O)c1ccc(-c2c(-c3ccccc3)noc2C)cc1 | nt | nt | 0% | nt
SMILES | ClpP mod | HEK293 tox | GLP1R ag | GLP-1R inv ag
COc1ccccc1NS(=O)(=O)c1cc(NC(=O)C(C)C)ccc1N1CCCCC1 | -4% | 2% | 4% | ?
CCc1cc2c(cc3c(=O)n(CC(=O)N4CCN(c5cccc(C)c5C)CC4)nc(CC)n32)s1 | -4% | 4% | nt | -2%
Cc1onc(-c2ccccc2)c1C(=O)NC(=S)NNC(=O)c1ccccc1O | 0% | ? | 1% | 2.8µM*
Cc1cc(C)n(-c2nc(NCC(C)O)c3c4c(sc3n2)CCCC4)n1 (centres undefined) | 32µM* | -17% | 17% | 2.8µM*
Nc1nc2c3ccccc3nc(C3CC3)n2n1 | 22µM* | 6% | 23% | 209%
Cn1nc(C(F)(F)F)c(-c2ccc(Br)cc2)c1NC(=O)c1ccco1 | 0% | -12% | -5% | 7.1µM*
Cc1c(C)c2ccc(OCC(=O)N3CCOCC3)c(C)c2oc1=O | nt | -11% | 14% | 0%
O=C(c1ccccc1)N1N=C(c2cccs2)CC1c1ccccc1O (centres undefined) | -10% | 0% | -2% | 8.9µM*
CCn1cc(C(=O)NCc2ccccc2Cl)c(=O)c2cc(S(=O)(=O)N3CCCCCC3)ccc21 | -1% | -1% | 1% | 1%
COc1cccc(C(=O)Nc2ccc(NC(=O)C(C)(C)C)cn2)c1 | 0% | -7% | -11% | 13µM*
CCOc1ccc(NC(=O)c2c(NC(=O)c3ccccc3F)sc3c2CCC3)cc1 | -2% | 7% | nt | -3%
COc1cc(Cl)c(C)cc1NC(=O)c1cc2ccc3cccnc3c2[nH]1 | 5% | 0% | nt | 8%
N#Cc1c(NC(=O)c2ccccc2Cl)n(Cc2ccccc2)c2nc3ccccc3nc12 | -30% | 123% | -3% | ?
CS(=O)(=O)c1ccc([C@H](O)[C@H](CF)NC(=O)C(Cl)Cl)cc1 | nt | nt | -4%[19.8 µM] | nt
Cc1ccc(NC(=O)CN2CCCC2c2cccs2)cc1S(=O)(=O)N1CCCCC1 (centres undefined) | -3% | 0% | 7% | 4.5µM*
O=C(Nc1ccc(-c2nc3ccccc3o2)cc1)c1ccc2c(c1)OCO2 | 32µM* | 9% | -1% | 0%
O=C(NC1CCCCC1)c1ccc2c(c1)OCO2 | nt | -6% | 9% | 11%
Cc1ccc(CNC(=O)C(Cc2ccccc2)NS(=O)(=O)c2cccs2)cc1 (centres undefined) | -11% | -1% | 0% | ?
COc1ccc(OCC(O)Cn2c(=N)n(CCN3CCCCC3)c3ccccc32)cc1 (centres undefined) | -1% | ? | 4% | 10µM*!
CC1(C)S[C@@H]2[C@H](NC(=O)C(C(=O)Oc3ccc4c(c3)CCC4)c3ccccc3)C(=O)N2[C@H]1C(=O)O (some centres undefined) | nt | nt | -6% | nt
O=c1nc2c(-c3ccccc3F)n[nH]n2c2ccccc12 | 28µM* | -8% | -1% | 44%
Cc1cc(C)c(C#N)c(=N)o1 | 2.8µM* | 12% | 2% | 1%
C=CC(=O)N1C/C(=C/c2ccccc2)C(=O)/C(=C\c2ccccc2)C1 | 32µM* | ? | -19% | 4.5µM*
CN1C(=O)c2ccccc2Sc2ccc(NC(=O)COc3ccccc3)cc21 | 0% | ? | nt | ?
O=C(O)Cn1cc(/C=N/Nc2ccc([N+](=O)[O-])cn2)c2ccccc21 | 1% | ? | 0% | -22%
